“And” between values parts separate entries of the source, which are not always exact repeats. Equal entries are not always repeated. Inconclusive results are not listed. The source holds several records for some structures; these can differ, active in one and inactive in another. The source made the active and inactive calls. Calls follow the shape of the dose curve; as a rule, active = well fitted curve in the direction sought with a large enough effect; inconclusive = small, poorly fitted or top-dose-only effect, or another doubt; inactive = no such curve, though single readings can be large; an effect the other way counts as inactive or inconclusive.
Columns and labels:
[1] = Viability qHTS for spleen associated tyrosine kinase inhibitor (SYKi) naive MV4-11 cells (AID 1963823); also: nearly all actives have a fitted effect of over 40% in size
Outline: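 CellTiter-Glo luminescence, 10 min room-temperature incubation, gave viability. Cells: naive MV4-11 (500/well), treated 72 hr at 37 C, 5% CO2.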

[2] = Viability qHTS for spleen associated tyrosine kinase inhibitor (SYKi) drug resistant MV4-11 cells (AID 1963824); also: nearly all actives have a fitted effect of over 35% in size
Outline: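 SYK inhibitor-resistant MV4-11 AML cells, 500 per well, added to predispensed compounds and incubated 72 hr at 37 C, 5% CO2. Viability measured by CellTiter-Glo luminescence after 10 min at room temperature.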

[3] = Quantitative highthroughput screen to assess conditional lethalithy of NOMO1 cells grown in RPMI1640 with untreated serum (RPMI+s) (AID 1963876); also: nearly all actives have a fitted effect of over 35% in size;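 as to Viability: 100% = DMSO wells and 0% = empty wells without cells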
Outline: (§1)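 Each medium arm—HPLM with 10% dialyzed FBS, or RPMI1640 with 5 mM glucose and 10% untreated or dialyzed FBS—was screened against an 11-point, 3-fold compound titration for 48 h at 37 °C, with CellTiter-Glo luminescence as endpoint.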

[4] = Quantitative highthroughput screen to assess conditional lethalithy of P12 Ichikawa cells grown in Human Plasma-Like Medium with dialyzed fetal bovine serum (HPLM+ds) (AID 1963879); conditions: Potency: viability; also: nearly all actives have a fitted effect of over 35% in size; as to Viability: series mostly up to about 46 µM
Outline: as §1

[5] = Quantitative highthroughput screen to assess conditional lethalithy of P12 Ichikawa cells grown in RPMI1640 with dialyzed fetal bovine serum (RPMI+ds) (AID 1963880); conditions: Potency: P12-Ichikawa viability; also: nearly all actives have a fitted effect of over 35% in size;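 as to Viability: 100% = DMSO wells and 0% = empty wells on each plate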
Outline: as §1

[6] = Quantitative highthroughput screen to assess conditional lethalithy of P12 Ichikawa cells grown in RPMI1640 with untreated serum (RPMI+s) (AID 1963881); conditions: Potency: viability; also: nearly all actives have a fitted effect of over 35% in size;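 as to Viability: series mostly up to about 46 µM; 100% = DMSO wells and 0% = empty wells without cells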
Outline: as §1

[7] = Cellular viability qHTS for adrenocortical cancer (ACC) cell line SW-13 (AID 1963989); conditions: SW-13 ACC cells viability, CellTiter-Glo, 48 h; activity (max response): stronger effect = lower value; also: nearly all actives have a fitted effect of over 65% in size;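 as to activity (max response): cells grown in serum-free medium with ITS supplement; % is scaled to controls: 0 for no effect and ±100 for the full control effect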
Outline: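 Luminescent ATP read-out (CellTiter-Glo, 20 min at room temperature) measured metabolically competent SW-13 cells after 48 h compound treatment. Final concentrations spanned up to 46 uM; bortezomib served as positive control.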

[8] = Cellular viability qHTS for adrenocortical cancer (ACC) cell line NCI-H295R (AID 1963990); also: nearly all actives have a fitted effect of over 60% in size
Outline: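 IC50 and maximal efficacy derive from four-parameter logistic modelling of titration curves, with reads scaled between DMSO-only wells (0%) and doxorubicin hydrochloride (100% inhibition). Compounds spanned up to 46 uM over 48 h.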

[9] = Quantitative highthroughput screen to assess conditional lethalithy of SEM cells grown in Human Plasma-Like Medium with dialyzed fetal bovine serum (HPLM+ds) (AID 1963882); also: nearly all actives have a fitted effect of over 35% in size; as to Viability: series mostly up to about 46 µM
Outline: as §1

[10] = Quantitative highthroughput screen to assess conditional lethalithy of SEM cells grown in RPMI1640 with unreated serum (RPMI+s) (AID 1963883); also: nearly all actives have a fitted effect of over 35% in size;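 as to Viability: 100% = DMSO wells and 0% = empty wells without cells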
Outline: as §1

[11] = Quantitative highthroughput screen to assess conditional lethalithy of SEM cells grown in RPMI1640 with dialyzed fetal bovine serum (RPMI+ds) (AID 1963884); also: nearly all actives have a fitted effect of over 35% in size;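 as to Viability: series mostly up to about 46 µM; 100% = DMSO control wells and 0% = empty wells without cells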
Outline: as §1

[12] = Quantitative highthroughput screen to assess conditional lethalithy of NOMO1 cells grown in Human Plasma-Like Medium with dialyzed fetal bovine serum (HPLM+ds) (AID 1963878); also: nearly all actives have a fitted effect of over 35% in size;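 as to Viability: 100% = DMSO wells and 0% = empty wells on each plate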
Outline: as §1
Potency is read from the fitted curve at half-maximal effect.

CCCc1cc(=O)[nH]c(=S)[nH]1
active: Potency [3] 9.35 µM | Potency [4] 10.5 µM | Potency [5] 16.6 µM | Potency [6] 14.8 µM
inactive: Potency [1] | Potency [2] | activity (max response) [7] 3.86% and 14.9% | Potency [8]

CN1CCN(c2ncc(-c3cc(Cl)cc(Cl)c3Cl)c(N)n2)CC1
inactive: Potency [9] | Potency [10] | Potency [11]
active: Potency [1] 16.6 µM | Potency [2] 16.6 µM | Potency [3] 0.332 µM | Potency [4] 2.64 µM | Potency [5] 3.72 µM | Potency [8] 22.4 µM

Cc1ccccc1N1C(=O)c2cc(S(N)(=O)=O)c(Cl)cc2NC1C (stereo not drawn)
inactive: Potency [1] | Potency [2] | Potency [3] | Potency [12] | Potency [5] | Potency [6] | Potency [10] | Potency [11] | activity (max response) [7] 17.3% | Potency [8]

FC(F)(F)c1ccc(Nc2nc3ccc(Oc4ccnc(-c5ncc(C(F)(F)F)[nH]5)c4)cc3[nH]2)cc1
inactive: Potency [3] | Potency [12]
active: Potency [1] 1.64 µM | Potency [2] 4.17 µM | Potency [9] 18.7 µM | Potency [10] 18.7 µM | Potency [11] 16.6 µM | Potency [7] 22.4 µM | Potency [8] 11.2 µM

CN(C)C1CCN(C(=O)c2ccc(NC(=O)Nc3nc(N4CCOCC4)nc(N4CCOCC4)n3)cc2)CC1
active: Potency [1] 25.2 nM and 37.2 nM | Potency [2] 35.5 nM and 59 nM | Potency [3] 0.662 µM | Potency [12] 0.0235 µM | Potency [10] 0.166 µM | Potency [11] 0.296 µM | Potency [7] 0.316 µM

Cc1cn(-c2cc(NC(=O)c3ccc(C)c(Nc4nccc(-c5cccnc5)n4)c3)cc(C(F)(F)F)c2)cn1
active: Potency [3] 0.935 µM | Potency [4] 0.935 µM | Potency [5] 1.05 µM
inactive: Potency [8]
inactive and 4.68 µM (active): Potency [2]
inactive and 2.35 µM (active): Potency [1]

S=P(N1CC1)(N1CC1)N1CC1
inactive and 6.61 µM (active): Potency [1]
inactive: Potency [3] | Potency [4] | Potency [5] | Potency [6] | activity (max response) [7] 10.4% | Potency [8]
active: Potency [2] 3.32 µM

COc1cc2ncn(-c3cc(OCc4ccccc4C(F)(F)F)c(C(N)=O)s3)c2cc1OC
active: Potency [1] 355 nM and 662 nM | Potency [2] 282 nM and 263 nM | Potency [3] 2.64 µM | Potency [4] 1.32 µM | Potency [5] 2.35 µM | Potency [6] 2.09 µM | Potency [10] 2.09 µM | Potency [11] 2.64 µM | Potency [7] 1.26 µM

O=C1NC(=O)C(c2cnc3ccccn23)=C1c1cn2c3c(cccc13)CN(C(=O)N1CCOCC1)CC2
inactive: Potency [3] | Potency [12] | Potency [8]
active: Potency [1] 0.231 µM | Potency [2] 0.092 µM | Potency [9] 0.0066 µM | Potency [11] 0.0074 µM

CCCCS(=N)(=O)CCC(N)C(=O)O (stereo not drawn)
inactive: Potency [3] | Potency [11] | Potency [8]
active: Potency [1] 24.1 µM | Potency [2] 17.1 µM | Potency [12] 16.6 µM

CCOc1cc(N2CCC(O)CC2)ccc1Nc1ncc2c(n1)N(C)c1ccccc1C(=O)N2C
active: Potency [1] 1.86 µM | Potency [2] 1.03 µM | Potency [3] 0.332 µM | Potency [4] 2.09 µM | Potency [5] 3.32 µM | Potency [6] 2.35 µM | Potency [9] 20.9 µM | Potency [11] 16.6 µM | Potency [8] 10 µM

O=C(O)Cn1nnc(-c2cc(N3CCC(Oc4cc(F)ccc4Br)CC3)no2)n1
active: Potency [2] 0.103 µM | Potency [3] 1.05 µM | Potency [4] 9.35 µM | Potency [5] 11.8 µM | Potency [6] 9.35 µM
inactive: Potency [1] | Potency [11] | Potency [8]

COc1cc2nccc(Oc3ccc(NC(=O)Nc4cc(C)on4)c(Cl)c3)c2cc1OC
inactive: Potency [3] | Potency [12]
active: Potency [1] 0.372 µM | Potency [2] 0.833 µM | Potency [10] 3.32 µM | Potency [11] 4.69 µM | Potency [7] 11.2 µM | Potency [8] 14.1 µM

CN[C@H]1CCc2cc(OC)c(OC)c(OC)c2-c2ccc(OC)c(=O)cc21
active: Potency [1] 0.0934 µM | Potency [2] 0.0934 µM | Potency [3] 0.0093 µM | Potency [4] 0.0118 µM | Potency [5] 0.0105 µM | Potency [6] 0.0105 µM | Potency [9] 0.0066 µM | Potency [10] 0.0083 µM | Potency [11] 0.0074 µM | Potency [7] 0.1 µM

COc1cc(N2CCC(N(C)C)CC2)ccc1Nc1ncc(Cl)c(Nc2ccccc2P(C)(C)=O)n1
active: Potency [1] 0.0661 µM | Potency [2] 116 nM and 148 nM | Potency [3] 2.63 µM | Potency [12] 1.05 µM | Potency [4] 0.933 µM | Potency [6] 2.09 µM | Potency [9] 0.467 µM | Potency [11] 0.524 µM | Potency [8] 8.91 µM

From PubChem BioAssay (NCATS)
